The results in this text go back to PubChem BioAssay AID588511 (Johns Hopkins Ion Channel Center, 2011).

Each structure is given as a SMILES string. About 3,600 (1.2%) of roughly 310,000 compounds were called active.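 How the source made its calls: active means ratio plate-corrected score three or more library SD toward inhibition, starting fluorescence score within five deviations; inactive means the rest.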 For the sample, actives were picked, then their nearest neighbours and some compounds at random.

Sequence of Anoctamin-1 (Mus musculus) (Q8BHY3 whole entry, looked up): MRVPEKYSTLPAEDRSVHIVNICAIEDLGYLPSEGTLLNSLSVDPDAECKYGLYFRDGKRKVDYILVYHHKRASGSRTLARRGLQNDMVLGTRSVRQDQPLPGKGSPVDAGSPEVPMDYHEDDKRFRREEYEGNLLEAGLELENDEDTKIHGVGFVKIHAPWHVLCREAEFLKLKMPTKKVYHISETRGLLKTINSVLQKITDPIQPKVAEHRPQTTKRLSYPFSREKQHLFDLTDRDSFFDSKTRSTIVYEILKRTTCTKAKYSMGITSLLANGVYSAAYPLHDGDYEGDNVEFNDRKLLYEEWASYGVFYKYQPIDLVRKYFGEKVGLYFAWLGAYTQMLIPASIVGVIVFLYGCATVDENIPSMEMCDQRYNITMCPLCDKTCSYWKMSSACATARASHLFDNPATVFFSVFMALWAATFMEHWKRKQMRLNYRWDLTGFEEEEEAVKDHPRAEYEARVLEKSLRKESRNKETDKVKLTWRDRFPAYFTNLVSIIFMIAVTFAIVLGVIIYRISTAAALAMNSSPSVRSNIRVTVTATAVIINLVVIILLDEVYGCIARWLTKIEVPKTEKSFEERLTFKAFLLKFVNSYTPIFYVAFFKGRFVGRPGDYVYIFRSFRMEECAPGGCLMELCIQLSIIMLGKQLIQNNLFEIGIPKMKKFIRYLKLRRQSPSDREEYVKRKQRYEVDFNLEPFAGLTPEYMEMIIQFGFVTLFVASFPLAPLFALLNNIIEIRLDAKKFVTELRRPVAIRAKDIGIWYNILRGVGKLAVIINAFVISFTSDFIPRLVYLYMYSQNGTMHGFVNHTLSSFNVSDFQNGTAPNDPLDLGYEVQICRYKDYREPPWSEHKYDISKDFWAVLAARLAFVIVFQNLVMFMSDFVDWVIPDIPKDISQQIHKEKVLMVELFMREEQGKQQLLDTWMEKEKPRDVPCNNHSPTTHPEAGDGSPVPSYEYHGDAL

The test addresses Anoctamin-1 (Mus musculus) (UniProt Q8BHY3). Description: TMEM16A chloride channel inhibitors, primary screen, cell-based, HTS (AID 588511).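 On normalized B-score (activity score, 25-100; higher = stronger inhibition): score derived from kinetic fluorescence span divided by baseline fluorescence per well.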 Particulars: HEK293 TMEM16A/YFP iodide influx fluorescence, ionomycin; at 10 µM.
As to `CCn1c(=O)c(=O)n(CC)c2cc(S(=O)(=O)N3CCc4ccccc43)ccc21`, the normalized B-score (activity score, 25-100; higher = stronger inhibition) result is “inactive”. The entry for `O=C(Cc1c(F)cccc1Cl)Nc1ccc(-n2cnnn2)cc1` is “inactive”. With `CCn1c(SCc2ccccc2)nc2c(c1=O)SCC2`, the normalized B-score (activity score, 25-100; higher = stronger inhibition) result is “inactive”. As to `Cc1nc(SCC(=O)N2CCc3ccccc3C2)c2c(C)c(C)sc2n1`, the normalized B-score (activity score, 25-100; higher = stronger inhibition) was 100 (active). Regarding `CCCOc1ccc(Cc2c(O)nc(SC)[nH]c2=O)cc1C`, the normalized B-score (activity score, 25-100; higher = stronger inhibition) entry is “inactive”.

With `C=C(C)C(=O)Nc1cccc(C(C)=O)c1`, the normalized B-score (activity score, 25-100; higher = stronger inhibition) result is “inactive”. Consider `CC(=O)Nc1c2c(nn1-c1ccc(C)cc1C)CS(=O)C2` (stereo not drawn), for which the normalized B-score (activity score, 25-100; higher = stronger inhibition) result was “inactive”. As for `CCOC(=O)C1=C(CN2CCc3ccccc32)NC(=O)NC1c1cccc([N+](=O)[O-])c1` (stereo not drawn), the normalized B-score (activity score, 25-100; higher = stronger inhibition) is 25 (active). For `COc1ccc(OC)c(S(=O)(=O)N2CCCC(C(=O)N3CCC(C(N)=O)CC3)C2)c1` (stereo not drawn), the normalized B-score (activity score, 25-100; higher = stronger inhibition) result was “inactive”. Consider `COc1ccc(S(=O)(=O)NCCCc2ccccc2)cc1`, for which the normalized B-score (activity score, 25-100; higher = stronger inhibition) result is “inactive”. The entry for `O=S(=O)(c1ccc(Br)cc1)c1nc(-c2ccccc2)oc1NCc1cccnc1` is “inactive”; for `Cc1ccc(NC(=O)Cn2c(=O)n(CCC(=O)NC3CCN(Cc4ccccc4)CC3)c(=O)c3ccccc32)cc1` it is “inactive”.

Consider `CSc1nc2nc3c(c(=O)n2[nH]1)CCC3`, for which the normalized B-score (activity score, 25-100; higher = stronger inhibition) entry was “inactive”. The entry for `COc1cccc(-c2nc(CS(=O)(=O)CC(=O)NCCc3ccc(OC)c(OC)c3)c(C)o2)c1` is “inactive”. The entry for `O=C1CC(C(F)(F)C(F)(F)C(F)(F)C(F)(F)F)=Nc2ccccc2N1` is “inactive”; for `CC1(C)C=C2[C@H]3CC[C@@H]4[C@@]5(C)CCC(=O)C(C)(C)[C@@H]5CC[C@@]4(C)[C@]3(C)CC[C@@]2(C(=O)O)CC1` it is 100 (active). Take `O=C(Nc1ccccc1)c1ccc2c(c1)OCCCO2`: the normalized B-score (activity score, 25-100; higher = stronger inhibition) entry was “inactive”. The entry for `CCOC(=O)N1CCC(=NNC(N)=O)CC1` is “inactive”. For the compound `CC(C)Cn1cnc2c1c(=O)n(CC(=O)NN)c(=O)n2Cc1ccccc1`, the normalized B-score (activity score, 25-100; higher = stronger inhibition) entry is “inactive”. Turning to `CCc1ccccc1NC(=O)CSc1nnc(CCNC(=O)OC(C)(C)C)o1`, the normalized B-score (activity score, 25-100; higher = stronger inhibition) result was “inactive”. For the compound `Cc1ccc(-c2csc(-c3cc(C)on3)n2)cc1`, the normalized B-score (activity score, 25-100; higher = stronger inhibition) result was “inactive”.

Consider `CCC1CCCCN1C(=S)Nc1ccc(SC(F)F)cc1` (stereo not drawn), for which the normalized B-score (activity score, 25-100; higher = stronger inhibition) result was “inactive”.

For the compound `Cc1cc(C(F)F)n2nc(C(=O)Nc3ccc(S(=O)(=O)NC45CC6CC(CC(C6)C4)C5)cc3)nc2n1`, the normalized B-score (activity score, 25-100; higher = stronger inhibition) result was “inactive”. Turning to `Cn1c(CN2CCOCC2)nc2cc(NC(=O)c3ccc(Cl)cc3)ccc21`, the normalized B-score (activity score, 25-100; higher = stronger inhibition) was 100 (active).

`COc1cccc(OC)c1C(=O)N1CCN(Cc2cccnc2)CC1`: the normalized B-score (activity score, 25-100; higher = stronger inhibition) result is “inactive”. Regarding `COC(=O)c1ccccc1NC(=O)c1ccccc1NS(C)(=O)=O`, the normalized B-score (activity score, 25-100; higher = stronger inhibition) result is “inactive”. The entry for `CCc1ccc(NC(=O)C(=O)NNC(=O)c2cccs2)cc1` is “inactive”; for `COc1ccc(S(=O)(=O)NCCc2c[nH]c3ccccc23)cc1OC` it is “inactive”; for `Cc1ccc(-n2ncc3c(=O)[nH]cnc32)c(C)c1` it is “inactive”.

For the compound `O=C(CSc1ncn[nH]1)Nc1nc(-c2cccc([N+](=O)[O-])c2)cs1`, the normalized B-score (activity score, 25-100; higher = stronger inhibition) result is “inactive”. Consider `CCCCC(=O)NNC(=S)NC(=O)C(c1ccccc1)c1ccccc1`, for which the normalized B-score (activity score, 25-100; higher = stronger inhibition) was 25 (active). The figure for `CCCCCC(O)c1cccc(OCc2ccc3ccccc3n2)c1` (stereo not drawn) is 100 (active); for `Cc1ccc(OCc2nc(C#N)c(N3CCCC3)o2)cc1` it is “inactive”. As for `CCNc1nc(-c2cc3ccccc3o2)cs1`, the normalized B-score (activity score, 25-100; higher = stronger inhibition) entry was “inactive”. `Cc1ccc(NC(=O)C(=O)NCc2ccc(/C=N/NC(=O)c3c(C)nc4cc(C)ccn34)o2)cc1`: the normalized B-score (activity score, 25-100; higher = stronger inhibition) result is “inactive”. The entry for `N#CCSc1nc2c(c(=O)n1Cc1ccccc1)C1(CCCC1)Cc1ccccc1-2` is “inactive”.

As for `Cc1nc(C)c(-c2csc(NCCc3ccccc3)n2)s1`, the normalized B-score (activity score, 25-100; higher = stronger inhibition) is 100 (active). `O=C(Cc1ccc(Cl)c(Cl)c1)Nc1ccc(SC(F)F)cc1`: the normalized B-score (activity score, 25-100; higher = stronger inhibition) result is “inactive”. In the case of `Cc1cc(-c2ccc(C)c(S(=O)(=O)NC(C)Cc3ccco3)c2)on1` (stereo not drawn), the normalized B-score (activity score, 25-100; higher = stronger inhibition) result was “inactive”. The entry for `COc1ccc(C(=O)COC(=O)CNC(=O)c2cccs2)cc1Br` is “inactive”. With `Cc1ccc(NC(=O)CN2C(=O)NC(C)(c3ccc(Cl)cc3)C2=O)c(Br)c1` (stereo not drawn), the normalized B-score (activity score, 25-100; higher = stronger inhibition) result was “inactive”. The entry for `CCNC(=O)CSc1nc(-c2ccccc2)cs1` is “inactive”; for `CCCn1nnnc1NCc1ccc(OC)cc1` it is “inactive”. The entry for `COc1cc(Cl)c(C)cc1NC(=O)CN1CCCCCC1` is “inactive”; for `COCCn1c(Cc2cccn2C)nnc1SCC(=O)Nc1nccs1` it is “inactive”; for `Cc1cc(C)c2c(-n3cccc3)c(C(=O)NNS(=O)(=O)c3ccc(F)cc3)sc2n1` it is “inactive”.

`Cc1ccc(SCC(=O)Nc2ccc3c(c2)OCCO3)cc1`: the normalized B-score (activity score, 25-100; higher = stronger inhibition) result was “inactive”. As for `CCn1c(C)nc2c1C(=O)c1ccccc1C2=O`, the normalized B-score (activity score, 25-100; higher = stronger inhibition) entry was “inactive”. The entry for `CCC(C)c1ccccc1NC(=O)CN(C)CC(=O)Nc1ccccc1SC` (stereo not drawn) is “inactive”; for `Cn1nnnc1NCc1ccc(Cl)c(Cl)c1` it is “inactive”; for `O=c1[nH]c(SCc2cccc(F)c2)nc2ccccc12` it is “inactive”.

As to `Cc1ccc(N)cc1-n1c(C)ccc1C`, the normalized B-score (activity score, 25-100; higher = stronger inhibition) is 100 (active). The entry for `CCN(CC)S(=O)(=O)c1ccc(Cl)c(NC(=O)c2ccncc2)c1` is “inactive”. On to `Fc1ccccc1COc1cccc2cccnc12`, for which the normalized B-score (activity score, 25-100; higher = stronger inhibition) entry is “inactive”. The entry for `COc1ccc(S(=O)(=O)N2CCCCCC2)cc1C(=O)N(C)Cc1cccc(OC)c1OC` is “inactive”. For the compound `CCCOn1c(-n2nc(C)cc2C)nc2ccccc2c1=O`, the normalized B-score (activity score, 25-100; higher = stronger inhibition) result is “inactive”. The entry for `Cc1cc(C)c(S(=O)(=O)c2ccc(F)cc2C)c(=O)[nH]1` is “inactive”. With `Cc1ccsc1C(=O)N[C@@H](C)c1nnc2ccccn12`, the normalized B-score (activity score, 25-100; higher = stronger inhibition) entry is “inactive”.

For the compound `CC(=O)Nc1ccc(C(=O)OCC(=O)Nc2ccc([N+](=O)[O-])cc2C(F)(F)F)cc1`, the normalized B-score (activity score, 25-100; higher = stronger inhibition) result is “inactive”. The entry for `CS(=O)(=O)N(CC(=O)N1CCOCC1)c1cccc(Cl)c1Cl` is “inactive”; for `O=c1cc(C(F)(F)F)[nH]c(=O)n1C1CCCCC1` it is 25 (active); for `O=C1NC(c2ccccc2)=NC1(Nc1ccccn1)C(F)(F)F` (stereo not drawn) it is “inactive”.

With `COc1ccc(CNC(=O)C(=O)N2CCC3(CC2)OCCN3S(=O)(=O)c2ccc(C)cc2)cc1`, the normalized B-score (activity score, 25-100; higher = stronger inhibition) entry is “inactive”.

For the compound `CCc1cccc(NC(=O)COC(=O)C2CCN(c3ccc(C(F)(F)F)cn3)CC2)c1`, the normalized B-score (activity score, 25-100; higher = stronger inhibition) result is “inactive”. The entry for `Cn1cnc(C(F)(F)F)c1-c1ccc([N+](=O)[O-])cc1` is “inactive”. The entry for `O=C(CCCN1C(=O)/C(=C\c2ccccc2)SC1=S)Nc1ccccc1O` is “inactive”; for `Cc1ccc(/C=C2/SC(=S)N(CCC(=O)NCCCN3CCOCC3)C2=O)cc1` it is “inactive”; for `CCCOc1ccc(Cc2c(Cl)nc(SC)nc2NC)cc1` it is 100 (active).
